Results on 16 compounds are retold here after PubChem BioAssay (NCI).

Assay in all cases: NCI-60 one-dose screen, 48 h (100 = growth as untreated, 0 = no growth, -100 = all killed)
Common to all, as to conditions: 10 µM unless noted

The subject of assay [1] is T-47D breast.
Assay [2] has as its system BT-549 breast.
Assay [3] concerns MDA-MB-435 melanoma.
Assay [4] concerns SW-620 colon.
Assay [5] concerns MCF7 breast.
Assay [6] relates to HCT-116 colon.
In assay [7] the test system is HCC-2998 colon.
For assay [8], the system named is KM12 colon.

About 83,000 compounds went through this panel and 20% of them were active in at least one assay; those are over-represented in the sample as a whole.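 Method: cells in 96-well plates; compound added at one concentration; 48 h incubation; percent growth measured; values under 10 scored active.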 A number with no mark means an inactive call. Calls of active or inactive are those of the source.

Turning to `Nc1nc2c(c3ncccc13)C(c1cccc(Br)c1)Cc1ncccc1-2` (stereo not drawn), the growth is 29.3% in assay [1]; 24.8% in assay [2]; 1.43% (active) in assay [3]; 29.1% in assay [4]; 16.5% in assay [5]; 11.5% in assay [6]. Besides, the growth was 25.4% in assay [7] and 18.4% in assay [8].

For `Cc1cc(N/N=C/c2nc(-c3ccc(Cl)cc3)oc2C)c2cc(Cl)ccc2n1`, the growth in assay [1] was 77%; in assay [2] it was 91.2%; in assay [3], -29.7% (active); in assay [4] it was -69.3% (active); in assay [5] it was -86.2% (active); in assay [6] it was -47.1% (active). For the same compound, the growth in assay [7] was 103%; in assay [8] it was 53.6%.

On to `O=C(N/N=C/c1ccc(O)cc1O)c1cccnc1`, for which the growth was 26.9% in assay [1]; 59.5% in assay [2]; 63.8% in assay [3]; 44.6% in assay [4]; 7.27% (active) in assay [5]; 29.8% in assay [6]. Also, the growth is 35.1% in assay [7] and 58.3% in assay [8].

As to `Oc1ccc2c(=S)cc(-c3ccc(Br)cc3)oc2c1O`, the growth is 2.92% (active) in assay [1]; 44.6% in assay [2]; 23.3% in assay [3]; 5.25% (active) in assay [4]; -31.9% (active) in assay [5]; -22% (active) in assay [6]. For the same compound, the growth was 73.8% in assay [7] and 12.9% in assay [8].

As to `O=C(Nc1ccc(Oc2ccc(F)cc2)c(Cl)c1)c1cccnc1`, the growth is 70.6% in assay [1]; 92.5% in assay [2]; 41.5% in assay [3]; 92.7% in assay [4]; 76.7% in assay [5]; 88.2% in assay [6]. In addition, the growth was 91.2% in assay [7] and 76.4% in assay [8].

With `CCCCCCCCCCCCCCCC(=O)OCC1OC(n2cnc3c(=S)nc(N)[nH]c32)C(OC(=O)CCCCCCCCCCCCCCC)C1OC(=O)CCCCCCCCCCCCCCC` (stereo not drawn), the growth in assay [1] is 41.3%; in assay [2], 53%; in assay [3], 59.3%; in assay [4], 78.6%; in assay [5] it was 35%; in assay [6], 32.6%. Further, the growth in assay [7] is 53.6%; in assay [8], 71%.

For the compound `CCN(C(=O)CN1CCN(c2cc3c(cc2F)c(=O)c(C(=O)O)cn3C2CC2)CC1)c1nc(-c2ccc(OC)cc2)cs1`, the growth in assay [1] is 78.7%; in assay [2], 73.1%; in assay [3] it was 53.2%; in assay [4], 49%; in assay [5], 73.9%; in assay [6], 40%. Moreover, the growth was 85.4% in assay [7] and 52.9% in assay [8].

For `CN(C)CCCC(=O)Nc1ccc(Cn2nnc3c2C(=O)c2nnn(Cc4ccc(NC(=O)CCCN(C)C)cc4)c2C3=O)cc1`, the growth was -5.44% (active) in assay [1]; 80.5% in assay [2]; -83.7% (active) in assay [3]; 52.3% in assay [4]; -40% (active) in assay [5]; 6.95% (active) in assay [6]. Also, the growth is 59.3% in assay [7] and 81.4% in assay [8].

As for `COc1ccc(-n2c(C)nc3c(c(C)nn3-c3ccccc3)c2=O)cc1`, the growth was 55.9% in assay [1]; 9.9% (active) in assay [2]; 4.94% (active) in assay [3]; 23.1% in assay [4]; 11.5% in assay [5]; 3.27% (active) in assay [6]. Also, the growth is 16.6% in assay [7] and 11.3% in assay [8].

With `Nc1c(C(=O)Nc2ccccc2)sc2nc3c(cc12)CN(CCc1ccccc1)CC3`, the growth in assay [1] was 88.1%; in assay [2] it was 104%; in assay [3] it was 102%; in assay [4] it was 91.3%; in assay [5], 85.8%; in assay [6], 98.3%. The growth in assay [7] was 99%; in assay [8], 98.8%.

In the case of `CN1CCN(Cc2ccc(NC(=O)c3[nH]ncc3Nc3ccnc4ccsc34)cc2)CC1`, the growth in assay [1] was 65.8%; in assay [2], 63.1%; in assay [3], 61.7%; in assay [4], 20.6%; in assay [5], 12.9%; in assay [6] it was 10.1%. The growth in assay [7] is 33%; in assay [8], 12.3%.

Turning to `COc1ccc(/C=C2\N=C3SC=C(N)N3C2=O)cc1`, the growth is 9.75% (active) in assay [1]; 11.8% in assay [2]; 9.59% (active) in assay [3]; 21.9% in assay [4]; 13.4% in assay [5]; -6.91% (active) in assay [6]. Further, the values for the growth in assay [7] and in assay [8] were 40.9% and 46.9%, respectively.

`O=S(=O)(NCCCNc1cc(-c2cn(-c3ccccc3)nc2-c2ccccc2)ccn1)c1ccc(C(F)(F)F)cc1`: the growth in assay [1] is 38.7%; in assay [2], 71.2%; in assay [3] it was 50%; in assay [4] it was 71.1%; in assay [5] it was 39.2%; in assay [6] it was 43.2%. Further, the values for the growth in assay [7] and in assay [8] were 64.1% and 40.5%, respectively.

On to `CCN(CC)CC(C)Nc1ccc([N+](=O)[O-])c2sc3ccccc3c(=O)c12` (stereo not drawn), for which the growth was 31.2% in assay [1]; 60.4% in assay [2]; 24.1% in assay [3]; 19.1% in assay [4]; 7.9% (active) in assay [5]; 24.5% in assay [6]. In addition, the growth in assay [7] is 41.3%; in assay [8] it was 29.2%.

As for `COc1ccc(-c2cn3c(ccc4ccccc43)n2)cc1`, the growth in assay [1] was 76.5%; in assay [2] it was 97.8%; in assay [3], 114%; in assay [4] it was 97.5%; in assay [5] it was 75.8%; in assay [6], 96.5%. Moreover, the growth was 109% in assay [7] and 95.2% in assay [8].

Consider `O=C(O)c1ccc2c(c1Sc1ccccc1)C(=O)c1ccccc1C2=O`, for which the growth in assay [1] was 98.6%; in assay [2], 83.8%; in assay [3], 73.1%; in assay [4] it was 121%; in assay [5], 95.4%; in assay [6], 98.5%. Further, the growth in assay [7] was 105%; in assay [8], 101%.
